From PubChem BioAssay
TEAD-YAP block: TEAD-YAP interaction inhibition; inhibition, % at 9.12 µM; HEK-TIYL cells, TEAD-Gal4/YAP UAS-luciferase luminescence; hit rate 1.4% among 640,000; in the data active = inhibition above about 32%;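 also: 0% = median of test compound wells and 100% = reference inhibitor wells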
FBW7 act: human FBW7 E3 ligase activation, primary screen; Q969H0; AlphaScreen FBW7–phospho-cyclin E peptide binding, activator screen; normalized activity (activation), % at 26.1 µM; hit rate 0.13% among 650,000; AID 1259310; in the data active = normalized activity above about 1.9%;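 also: purified mutant Fbw7 with reduced substrate affinity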
GPR151 activ: activates the human receptor GPR151 | AID 1508602 | activation, % at 11.2 µM | hit rate 1% among 650,000 | PathHunter beta-arrestin GPR151 cells, luminescence; in the data active = activation above about 4.9%;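 also: 0% = median of compound wells and 100% = cells with positive control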
MITF primary: inhibitors of human MITF. O75030. AlphaScreen MITF homodimerization, bead proximity signal. inhibition, % at 2.6 µM. hit rate 0.91% among 650,000. AID 1259374; in the data active = inhibition above about 50%;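 also: 0% = vehicle wells with protein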
GPR151 conf act: human GPR151 activation, confirmation screen; shares compounds with GPR151 activ; 6,700 tested, under 10 active; activation, % at 11.2 µM; GPR151 PathHunter beta-arrestin cells, luminescence, 90 min; % of EA-reagent control over plate median;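 active = mean percent activation across replicates above the confirmation screen cutoff of 4.91%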
GPR119 ag: activates human GPR119 in a GPR151 counter-screen | activation, % at 11.2 µM | GPR119 PathHunter beta-arrestin cells, luminescence, 90 min; 0 = compound-well median, 100 = enzyme-acceptor control | hit rate 0.3% among 6,700 | shares compounds with GPR151 activ;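 active = mean percent activation in the counterscreen above 29.09%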;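 also: counterscreen on off-target GPR119 to flag nonselective hits from the GPR151 activator screen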
Target sequence (Q8TDV5 whole entry, looked up): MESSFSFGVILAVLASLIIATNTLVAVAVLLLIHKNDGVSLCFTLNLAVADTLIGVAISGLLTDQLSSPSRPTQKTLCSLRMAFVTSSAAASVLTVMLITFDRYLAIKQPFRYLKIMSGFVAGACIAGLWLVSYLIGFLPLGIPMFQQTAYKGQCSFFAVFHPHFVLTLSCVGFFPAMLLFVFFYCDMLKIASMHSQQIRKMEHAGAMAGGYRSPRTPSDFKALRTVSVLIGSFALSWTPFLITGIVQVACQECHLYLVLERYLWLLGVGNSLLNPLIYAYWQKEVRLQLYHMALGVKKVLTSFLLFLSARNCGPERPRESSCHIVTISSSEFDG
Active calls of the source: *. Hits are enriched below; roughly 3.5% of the tested compounds scored in any of these assays.

How did O=C(O)CCN1C(=O)/C(=C\c2ccco2)SC1=S do in these assays?
TEAD-YAP block: -6; FBW7 act: 0; GPR151 activ: 11*; MITF primary: 36; GPR151 conf act: -1; GPR119 ag: 8

How did COc1ccc(C(C)NC(=O)C(=O)N/N=C/c2ccc(Cl)cc2)cc1 (stereo not drawn) do in these assays?
TEAD-YAP block: -3; FBW7 act: 0; GPR151 activ: -1; MITF primary: 10

What do the screens show for `CCOc1cc(CNn2nnnc2N)cc(Cl)c1OCC(=O)NC(C)(C)C`?
TEAD-YAP block: 8; FBW7 act: 0; GPR151 activ: 5.2*; MITF primary: -3; GPR151 conf act: 0; GPR119 ag: -4

What do the screens show for `Cc1ccc(-c2cc(C(F)(F)F)n3ncc(C(=O)OC(C)C)c3n2)cc1`?
TEAD-YAP block: 9; FBW7 act: 0; GPR151 activ: 5.4*; MITF primary: -5; GPR151 conf act: 0; GPR119 ag: 13

How did CCOc1cc(CN2CCN(Cc3ccc4c(c3)OCO4)CC2)ccc1OC do in these assays?
TEAD-YAP block: 3; FBW7 act: 0; GPR151 activ: 3; MITF primary: 31

How did CCn1c2ccccc2c2cc(CN3CCN(S(=O)(=O)c4ccc(OC)cc4)CC3)ccc21 do in these assays?
TEAD-YAP block: 6; FBW7 act: 0; GPR151 activ: -1; MITF primary: -15

Results for Clc1ccc(OCCCCN2CCNCC2)cc1 ?
TEAD-YAP block: -15; FBW7 act: 0; GPR151 activ: 2; MITF primary: -2

How did Cc1ccc(C(=O)c2oc3ccc(NC(=O)c4ccco4)cc3c2C)cc1 do in these assays?
TEAD-YAP block: 15; FBW7 act: 0; GPR151 activ: 7.8*; MITF primary: 9; GPR151 conf act: 0; GPR119 ag: -5

Results for O=C(COC(=O)c1cccc(S(=O)(=O)NCC(F)(F)F)c1)c1ccccc1 ?
TEAD-YAP block: -9; FBW7 act: 0; GPR151 activ: 5.6*; MITF primary: 16; GPR151 conf act: -1; GPR119 ag: 0

What do the screens show for `Cc1cc(NC(=O)C(C)N2CCCC2)no1` (stereo not drawn)?
TEAD-YAP block: -4; FBW7 act: 1; GPR151 activ: -1; MITF primary: -18

What do the screens show for `C=CCc1cc2c(C)cc(=O)oc2c(I)c1O`?
TEAD-YAP block: -15; FBW7 act: 0; GPR151 activ: 7.1*; MITF primary: 14; GPR151 conf act: 1; GPR119 ag: 6

How did CC(C)[C@@H](CO)Nc1ccc2ncc(-c3ccc4ccccc4c3)n2n1 do in these assays?
TEAD-YAP block: 14; FBW7 act: 0; GPR151 activ: -1; MITF primary: -22

What do the screens show for `COC(=O)c1ccc2c(=O)n(CCc3ccc(OC)c(OC)c3)c(SCC(=O)Nc3ccc(C)cc3)nc2c1`?
TEAD-YAP block: 0; FBW7 act: 0; GPR151 activ: -1; MITF primary: 1

Results for CCOC(=O)C1CCN(S(=O)(=O)c2cc(Cl)c(C)cc2OC)CC1 ?
TEAD-YAP block: -16; FBW7 act: 0; GPR151 activ: 2; MITF primary: -6

Results for O=C(NCc1ccccc1)C(c1ccco1)N(Cc1cccs1)C(=O)c1cnccn1 (stereo not drawn) ?
TEAD-YAP block: 12; FBW7 act: 0; GPR151 activ: -1; MITF primary: 22

What do the screens show for `CC(=O)c1ccc(NC(=O)c2ccc(S(=O)(=O)N3CCCC3)cc2)cc1`?
TEAD-YAP block: 1; FBW7 act: 0; GPR151 activ: 5.0*; MITF primary: 11; GPR151 conf act: -1; GPR119 ag: -13

How did N#Cc1ccc(OCC(=O)OCc2ccc(Br)cc2)cc1 do in these assays?
TEAD-YAP block: 1; FBW7 act: 0; GPR151 activ: 0; MITF primary: 13

How did CCN1C(=O)[C@H]2[C@H]3[C@H](O)[C@H](O)C/C(=N\NC(=O)OCc4ccccc4)[C@@H]3CC[C@H]2C1=O do in these assays?
FBW7 act: 0; GPR151 activ: 5.0*; MITF primary: 9; GPR151 conf act: 0; GPR119 ag: 8
